Out of some 65,000 compounds screened, about 320 (0.49%) were called active.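 How the source made its calls: active means ranked among the strongest by inhibition in the single 10 µM screen, a fixed top-ranked set picked for dose follow-up; inactive means the rest, inconclusive results apart.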 The list comes from a sample in which actives are over-represented; it also holds similar structures and randomly drawn compounds.
Tested on: mevalonate kinase [Streptococcus pneumoniae D39]
Assay: pneumococcal mevalonate kinase activity blockers – biochemical, PK/LDH-coupled NADH absorbance, primary screen (AID 555)
Conditions: purified MK, PK/LDH-coupled NADH absorbance 340 nm, at 10 µM, stronger effect = higher value
[1] = measured here: pilot screen replicates

Row | SMILES | inhibition | inhibition [1]
1 | COc1ccccc1CN1CCN(C(=O)Cc2ccccc2)CC1 | 53% (active) | 0%
2 | CN1CCN(Cc2ccccc2C(F)(F)F)CC1 | 6% (inactive) | –
3 | CCC(=NCc1ccco1)c1c(O)n(Cc2ccccc2)c(=O)[nH]c1=O | 12% (inactive) | –
4 | COC(=O)COc1cc(C)cc2oc(=O)c3c(c12)CCCC3 | 6% (inactive) | –
5 | CCOC(=O)c1c(-c2ccccc2)oc2ccc(OC(=O)N(C)C)cc12 | 0% (inactive) | –
6 | CC(C)c1ccc(O)c(CN2CCN(c3ccccc3)CC2)c1 | 0% (inactive) | –
7 | Fc1cccc(F)c1CN1CCN(Cc2c(F)cccc2F)CC1 | 2% (inactive) | –
8 | CCN1CCN(C(=O)Cc2coc3cc(C)cc(C)c23)CC1 | 5% (inactive) | –
9 | COc1ccc(CN2CCN(c3ccccc3F)CC2)c(OC)c1 | 43% (active) | 1.5%
10 | CC(=NCC1CCCO1)c1c(O)n(-c2ccccc2)c(=O)[nH]c1=O (configuration not stated) | 4% (inactive) | –
